# How the values were obtained:
# Conditions in all cases: concentration: 1 μM, replicates: in singlicate; n = 1
# JNK3 = system: T1, JNK3
# T1 construct: gene MAPK10
# KIT-autoinhibited = system: KIT-autoinhibited
# KIT = system: KIT
# LATS1 = system: LATS1
# LATS2 = system: LATS2
# LCK = system: LCK
# LIMK1 = system: LIMK1
# LIMK2 = system: LIMK2
# LKB1 = system: T2, LKB1
# T2 construct: gene STK11
# LOK = system: T3, LOK
# T3 construct: gene STK10
# 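Also: KINOMEscan kinase panel screen.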
SMILES,%Inh (JNK3) [%],%Inh (KIT-autoinhibited) [%],%Inh (KIT) [%],%Inh (LATS1) [%],%Inh (LATS2) [%],%Inh (LCK) [%],%Inh (LIMK1) [%],%Inh (LIMK2) [%],%Inh (LKB1) [%],%Inh (LOK) [%]
CNc1nc(-c2ccc3c(N)n[nH]c3c2)cc(N2C[C@@H](C(=O)NC3CCCCC3)OC[C@H]2C)n1 [GSK2375584],0,7,20,0,15,19,8,24,0,0
COC(=O)c1cccc(NC(=O)NC2CCN(c3ccnc(Nc4ccc(F)cc4)n3)C2)c1 (stereo not drawn) [GSK1379725],17,0,44,0,0,0,0,0,0,0
O=C(Nc1n[nH]c2nc(-c3cccs3)c(Br)cc12)C1CC1 [SB-735297],9,0,5,11,3,16,26,0,0,18
CS(=O)(=O)CCNCc1nc(-c2ccc3ncnc(Nc4ccc(OCc5ccccc5)c(Cl)c4)c3c2)cs1.Cl [GW582764],0,0,1,0,0,17,0,0,0,0
Cc1ccc(NC(=O)c2ccc(Cl)cc2)cc1-c1ccc(C(=O)Nc2ccncc2)cc1 [GSK1398467],0,0,99.4,0,0,68,0,3,0,0
COc1ccc(Nc2nccc(NCCNC(=O)Nc3cc(C)ccc3C)n2)cc1 [GSK1379899],0,0,0,0,0,26,0,0,0,0
FC(F)(F)c1ccccc1-c1cc(-c2c[nH]nc2-c2ccccn2)ccn1 [GW679396],40,0,3,0,0,17,0,0,11,0
CNc1cc(-c2ccc3c(N)n[nH]c3c2)nc(N)n1 [GSK2224810],0,0,19,0,20,0,0,9,0,0
CCn1c(-c2ccccc2)nc2cnccc21 [SB-733416],7,0,8,0,0,18,20,0,0,0
Cn1cncc1C(=O)NC1CCN(c2ccnc(Nc3ccc(F)cc3)n2)C1 (stereo not drawn) [GSK1379717],13,0,17,25,0,4,0,2,0,0
Cc1ccccc1Cn1ccn2c(=O)cc(N3CCOCC3)nc12 [GSK2269905],1,1,14,0,0,16,18,0,0,0
O=c1cc(N2CCOCC2)nc2n(Cc3cccc(Cl)c3Cl)c3ccccc3n12 [GSK2299009],3,0,36,0,16,43,4,24,8,0
COC(=O)c1cccc(NC(=O)NC2CCN(c3ccnc(Nc4ccc(OC)cc4)n3)C2)c1 (stereo not drawn) [GSK1379746],0,0,44,0,0,11,0,3,0,0
CNc1nc(-c2ccc3c(N)n[nH]c3c2)cc(N2C[C@@H](C(=O)Nc3ccccc3)CC[C@H]2C)n1 [GSK2298859],3,0,4,0,3,22,0,13,7,0
COc1ccc(Nc2nccc(N3CCC(NC(=O)c4cc5ccccc5s4)C3)n2)cc1 (stereo not drawn) [GSK1379738],10,0,7,0,1,16,8,17,0,0
COc1ccc(-c2coc3ccc(-c4nnc(C)o4)cc23)cc1,0,0,1,0,0,0,0,0,5,0
COc1ccc(CSc2nnc(-c3ccc4ncsc4c3)o2)cc1C(F)(F)F,0,0,18,12,0,0,0,0,2,0

SMILES,%Inh (JNK3) [%],%Inh (KIT-autoinhibited) [%],%Inh (KIT) [%],%Inh (LATS1) [%],%Inh (LATS2) [%],%Inh (LCK) [%],%Inh (LIMK1) [%],%Inh (LIMK2) [%],%Inh (LKB1) [%],%Inh (LOK) [%]
Nc1nccc(-c2c(-c3ccc(F)cc3)ncn2C2CCN(Cc3ccccc3)CC2)n1 [SB-219980],95.4,0,0,13,0,0,13,0,36,18
COc1cc2ncnc(Nc3cccc(Br)c3)c2cc1OC.Cl [GI230329],–,0,10,0,0,66,0,0,10,36
Cc1cnc(N)c(/C=C/c2cncc(C(=O)NCCc3ccc(Cl)cc3Cl)c2)c1.Cl [GSK190937],4,0,99.6,0,36,7,0,2,28,0
COc1cccc(C2=C(Nc3cc(Cl)c(O)c(Cl)c3)C(=O)NC2=O)c1 [SB-390767],15,0,0,1,0,0,31,0,0,0
Cl.Cl.Cl.N#Cc1ccc(CCNc2nccc(-c3cccc(CN4CCNCC4)c3)n2)cc1 [GSK2137462],22,0,29,15,36,12,18,38,1,0
O=C(Nc1n[nH]c2nc(-c3cccs3)c(Br)cc12)C1CCCC1 [SB-743341],46,13,36,20,0,38,2,15,0,26
COc1nccc(-c2c(-c3ccc(F)cc3)ncn2CCCN2CCOCC2)n1 [SB-282852],51,20,0,0,27,25,0,0,0,45
O=C(Nc1n[nH]c2cc(-c3ccsc3)ccc12)C1CC1 [SB-732932],30,0,56,2,15,0,0,0,0,3
O=C(Nc1n[nH]c2nc(-c3ccco3)c(Br)cc12)C1CCN(Cc2ccccc2)C1.O=C(O)[C@H](O)[C@@H](O)C(=O)O (stereo not drawn) [SB-742034],13,7,22,0,0,5,0,0,37,0
CS(=O)(=O)Cc1ccc(Nc2nccc(-c3c(-c4cccc(NC(=O)C5CCCCC5)c4)nn4ncccc34)n2)cc1 [GSK350559],36,14,88,0,48,23,22,14,0,81
COc1ccc(Nc2nccc(-c3ccc(NC(=O)c4cc5cc(F)ccc5[nH]4)cc3)n2)cc1 [GSK1229496],3,0,11,0,1,0,38,7,15,0
O=c1cc(N2CCOCC2)nc2n(Cc3ccccc3F)ccn12 [GSK2297428],0,0,7,0,0,28,0,1,5,0
CCCCc1nn2ncccc2c1-c1ccnc(NC2CC2)n1 [GW684374],82,0,67,0,0,17,33,34,0,0
CCn1c(-c2c(N)noc2C)nc2cnccc21 [SB-737856],9,0,0,0,0,10,3,100,0,0
CC[C@@H]1CO[C@H](C(=O)Nc2ccccc2)CN1c1cc(-c2ccc3c(N)n[nH]c3c2)nc(NC)n1 [GSK2376236],0,0,17,0,0,30,1,9,5,0
Cc1ccc(NC(=O)Nc2ccccc2)cc1-c1ccc(C(=O)Nc2ccncc2)cc1 [GSK1398471],8,0,99.7,0,0,35,18,0,0,25
Cc1c(Cn2c3ccccc3n3c(=O)cc(N4CCOCC4)nc23)cccc1C(F)(F)F [GSK2306394],4,0,7,0,0,11,0,3,0,0
